Results on 40 molecules are retold here after PubChem BioAssay (Tox21).

SMILES strings stand for the structures. Results filed as inconclusive are left out. Values without a mark were called inactive. Activity calls are given as the source filed them. The call rests on the fitted dose curve; in most records, active means well fitted cell-killing curve with a large enough effect in the repeat runs (not every such curve was filed as active); inconclusive means weak or mixed curves, or effect the other way; inactive means no such curve, though single readings can be large or run the other way.
On the % scale 0 is the no-effect control and ±100 the full control effect; potency means the concentration at half of the fitted maximal effect.

The assay can be described thus: qHTS assay to identify small molecule antagonists of the farnesoid-X-receptor (FXR) signaling pathway - cell viability counter screen (AID 743221). Further: nearly all actives have a fitted effect of over 50% in size. Conditions: FXR-bla HEK293T viability, CellTiter-Glo luminescence, 16 h; series mostly up to 62.6 µM; activity change, negative = cytotoxicity: at the top concentration. An excerpt: National Center for Advancing Translational Sciences [NCATS]
NIH Chemical Genomics Center [NCGC]
U.S. Environmental Protection Agency [EPA]
National Institutes of Environmental Health Sciences [NIEHS]
National Toxicology Program [NTP]
U.S. Food and Drug Administration [FDA]
The farnesoid-X-receptor (FXR), a nuclear hormone receptor, is highly expressed in liver, intestine, kidney and adrenal cortex. Natural ligands of FXR are the bile acids (Cholic acid, Chenodeoxy cholic acid etc). FXR is an important regulator of diverse metabolic pathways, including the bile acid homeostasis, lipid and glucose metabolisms. FXR regulates the expression of target genes by binding either as a monomer or as a heterodimer with the retinoid X receptor (RXR). Numerous studies have reported that FXR exerts protective function during cholestasis, diabetes, liver regeneration, and cancer. To identify compounds that inhibit FXR signaling, GeneBLAzer FXR-UAS-bla HEK 293T cell line (Invitrogen, Carlsbad, CA) containing a beta-lactamase reporter gene under the control of a UAS response element was used to screen the Tox21 10K compound library. The cytotoxicity of the Tox21 compound library against the FXR-bla cell line was tested in parallel by measuring the cell viability using CellTiter-Glo assay in the same wells.
Tox21 Assay Protocol Summary:
FXR-bla cells were dispensed at 5000 cells/5uL/well in 1536-well black wall/clear bottom plates using a Multidrop Combi (Thermo Fisher Scientific, Waltham, MA) dispenser. After the assay plates were incubated at 37 C and 5% CO2 for 5 h, 23 nL of compounds dissolved in DMSO, positive controls or DMSO only was transferred to the assay plate by a Pintool station (Kalypsys, San Diego, CA), followed by addition of 1 uL Chenodeoxycholic acid (50 uM, final concentration in the wells). The assay plates were incubated at 37C for 16 h. After 1 uL of LiveBLAzerTM B/G FRET substrate was added using a Bioraptr Flying Reagent Dispenser (FRD) workstation (Beckman Coulter, Indianapolis, IN), the plates were incubated at room temperature for 2 h, and fluorescence intensity was measured by an Envision plate reader (PerkinElmer, Shelton, CT). For cell viability readout that measures cytotoxicity, 4uL/well of CellTiter-Glo reagent was added into the assay plates using a Bioraptr FRD. After 30 min incubation at room temperature, the luminescence intensity in the plates was measured using a ViewLux plate reader (PerkinElmer).
Regarding `O=[N+]([O-])[O-].[Tl+]`, the “activity change, negative = cytotoxicity” value is 0.276% [at 81.1 µM].

With `CNC(=O)/C=C(\C)OP(=O)(OC)OC`, the “activity change, negative = cytotoxicity” value is 8.89%.

`CCN(CC)C(=O)N[C@@H]1C=C2c3cccc4[nH]cc(c34)C[C@@H]2N(C)C1`: the “activity change, negative = cytotoxicity” value is 2.07%.

For the molecule `CC[C@H](C)[C@H]1O[C@]2(C=C[C@@H]1C)C[C@@H]1C[C@@H](C/C=C(\C)[C@@H](O[C@H]3C[C@H](OC)[C@@H](O[C@H]4C[C@H](OC)[C@@H](NC)[C@H](C)O4)[C@H](C)O3)[C@@H](C)/C=C/C=C3\CO[C@@H]4[C@H](O)C(C)=C[C@@H](C(=O)O1)[C@]34O)O2`, the Potency was 8.71 µM (active).

For the molecule `CC(C)C(Nc1ccc(C(F)(F)F)cc1Cl)C(=O)OC(C#N)c1cccc(Oc2ccccc2)c1` (stereo not given), the “activity change, negative = cytotoxicity” value is -4.8% [at 81.1 µM].

For `CC(C)C(Br)C(=O)NC(N)=O` (stereo not given), the “activity change, negative = cytotoxicity” value is -6.33%.

Turning to `CCC1(CC)C(=O)N=C(O)NC1=O`, the “activity change, negative = cytotoxicity” value was 20.3%.

For `CC[C@]1(O)CC[C@H]2[C@@H]3CCC4=CCCC[C@@H]4[C@H]3CC[C@@]21C`, the “activity change, negative = cytotoxicity” value is 0.612%.

Take `CCC(OC(C)=O)C(CC(C)NC)(c1ccccc1)c1ccccc1` (stereo not given): the Potency is 69.2 µM (active).

`Cc1cnc2c(C(=O)O)c(Cl)ccc2c1`: the “activity change, negative = cytotoxicity” value was 1.24%.

As for `c1cc[n+]2c(c1)-c1cccc[n+]1CC2`, the “activity change, negative = cytotoxicity” value is 0.227%.

As to `O=[N+]([O-])C(Br)Br`, the “activity change, negative = cytotoxicity” value is -21.9%.

`CC(C)[C@@H](Nc1ccc(C(F)(F)F)cc1Cl)C(=O)OC(C#N)c1cccc(Oc2ccccc2)c1` (stereo not given in full): the “activity change, negative = cytotoxicity” value was -1.55%.

On to `O=[N+]([O-])c1cccc2cccc([N+](=O)[O-])c12`, for which the “activity change, negative = cytotoxicity” value is 2.4% [at 81.1 µM].

`CC(=O)[O][Sn]([c]1ccccc1)([c]1ccccc1)[c]1ccccc1`: the Potency was 0.138 µM (active).

Turning to `CC1CCCC1`, the “activity change, negative = cytotoxicity” value was 11.1%.

In the case of `CC(C)=CCN1CC[C@@]2(C)c3cc(O)ccc3C[C@@H]1[C@@H]2C`, the “activity change, negative = cytotoxicity” value was -3.42% [at 81.1 µM].

Consider `COCCC#N`, for which the “activity change, negative = cytotoxicity” value is -0.516%.

As for `Clc1ccc(C(Cl)(Cl)Cl)cc1Cl`, the “activity change, negative = cytotoxicity” value was -2.71%.

Turning to `OCC(Br)CBr` (stereo not given), the “activity change, negative = cytotoxicity” value was 2.81% [at 81.1 µM].

For `BrCC(Br)(Br)Br`, the “activity change, negative = cytotoxicity” value was -0.995% [at 81.1 µM].

With `Cc1cccc(Cc2cnc[nH]2)c1C`, the “activity change, negative = cytotoxicity” value is -12.4%.

For `CCOC(=O)Cc1ccccc1`, the “activity change, negative = cytotoxicity” value is 15.8%.

For the molecule `[O]=[Cr][O][Cr]=[O]`, the “activity change, negative = cytotoxicity” value was 5.67% [at 81.1 µM].

As for `N#Cc1c2ccccc2cc2ccccc12`, the “activity change, negative = cytotoxicity” value was -28.8%.

On to `Clc1cc(Cl)c(-c2cc(Cl)c(Cl)cc2Cl)cc1Cl`, for which the “activity change, negative = cytotoxicity” value is -0.0692%.

With `C[C@]12Cc3cn[nH]c3C[C@@H]1CC[C@@H]1[C@@H]2CC[C@@]2(C)[C@H]1CC[C@]2(C)O`, the Potency is 33.5 µM (active).

Turning to `[Cl][Hg][c]1ccccc1`, the Potency was 1.38 µM (active).

In the case of `CC1(C)[C@H](/C=C2\CCSC2=O)[C@@H]1C(=O)OCc1coc(Cc2ccccc2)c1`, the “activity change, negative = cytotoxicity” value is -2.86%.

Regarding `CC(=O)[O-].CC(=O)[O-].CC(=O)[O-].[Cr+3]`, the “activity change, negative = cytotoxicity” value was 4.39%.

Regarding `C[N+]1(C)[C@@H]2CC[C@H]1CC(OC(=O)C(CO)c1ccccc1)C2` (stereo not given in full), the “activity change, negative = cytotoxicity” value was 0.422%.

With `[O-][Cl+3]([O-])([O-])O`, the “activity change, negative = cytotoxicity” value was 12.2% [at 81.1 µM].

`C1=CCC=C1`: the “activity change, negative = cytotoxicity” value is -26.3%.

`COC(=O)N(OC)c1ccccc1COc1ccn(-c2ccc(Cl)cc2)n1`: the “activity change, negative = cytotoxicity” value is 6.17%.

Turning to `N#CCCl`, the “activity change, negative = cytotoxicity” value is -0.738% [at 81.1 µM].

As to `C=CCOC(=O)c1ccccc1N`, the “activity change, negative = cytotoxicity” value was 10.1% [at 81.1 µM].

As to `Nc1c(Cl)c(Cl)c(Cl)c(Cl)c1Cl`, the “activity change, negative = cytotoxicity” value is -11.7%.

As for `O=c1c2ccccc2c(=O)c2c1cc(Cl)c1[nH]c3c([nH]c12)c(Cl)cc1c(=O)c2ccccc2c(=O)c13`, the “activity change, negative = cytotoxicity” value is 10.9%.

For the molecule `O=c1[nH]c(Cl)c(Cl)cc1Cl`, the “activity change, negative = cytotoxicity” value is 0.374%.

As to `O=C(O)[C@H](O)[C@@H](O)C(=O)O`, the “activity change, negative = cytotoxicity” value is 9.6%.
